This is part of a sample that, as a whole, favours compounds with a hit. Of some 79,000 tested, about 15% had one in any assay. A number with no mark means an inactive call. Activity calls are given as the source filed them. No stated cut-off is given here; in the data, active means growth inhibition above about 70%; inactive means the rest.
Columns and labels:
[1] = NCI Yeast Anticancer Drug Screen. Data for the rad50 strain (AID 155);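 further: 0% = growth of vehicle-only cultures of the same strain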; details: S. cerevisiae rad50 strain growth inhibition; at 50.0 µM; stronger effect = higher value
In short: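 Genetically altered yeast (DNA repair pathway); compound treatment; growth inhibition vs vehicle ctrl.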

[2] = NCI Yeast Anticancer Drug Screen. Data for the mec2-1 strain (AID 157); details: S. cerevisiae mec2-1 strain, at 50.0 µM, stronger effect = higher value
In short: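 Vehicle-treated cultures served as reference for growth inhibition of compound-exposed mec2-1 yeast.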

[3] = NCI Yeast Anticancer Drug Screen. Data for the sgs1 mgt1 strain (AID 161);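 further: 0% = growth of cultures given vehicle only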; details: S. cerevisiae sgs1 mgt1 strain, at 50.0 µM, stronger effect = higher value
In short: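 Inhibition of yeast growth, normalised to vehicle-treated controls, is reported for a strain bearing genetic alterations in DNA damage repair.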

[4] = NCI Yeast Anticancer Drug Screen. Data for the cln2 rad14 strain (AID 165);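 further: 0% = growth equal to vehicle treated cultures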; details: S. cerevisiae cln2 rad14 strain, at 50.0 µM, stronger effect = higher value
In short: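 Each compound was tested on cln2 rad14 yeast. Inhibition of growth was calculated against vehicle-exposed controls.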

[5] = NCI Yeast Anticancer Drug Screen. Data for the bub3 strain (AID 167); details: S. cerevisiae bub3 mutant strain, at 50.0 µM, stronger effect = higher value
In short: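 Yeast carrying a defined mutation is treated with each compound, and growth is compared with that of vehicle-exposed cells to give inhibition.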

[6] = NCI Yeast Anticancer Drug Screen. Data for the mlh1 rad18 strain (AID 175); details: S. cerevisiae mlh1 rad18 strain growth inhibition; at 50.0 µM; stronger effect = higher value
In short: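 Vehicle-treated cultures served as the reference for growth inhibition in a yeast strain carrying DNA damage repair alterations exposed to each compound.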

SMILES | growth inhibition [1] | growth inhibition [2] | growth inhibition [3] | growth inhibition [4] | growth inhibition [5] | growth inhibition [6]
CCOc1cn(C2CC(O)C(CO)O2)c(=O)[nH]c1=O (stereo not drawn) | -1.35% | 7.75% | -6.95% | -10.9% | -16.2% | 23.6%
NNC(=O)c1csnn1 | -24.6% | -22.6% | -24.5% | -25.4% | -23.6% | -7%
CCN(CC)C(=O)c1ccncc1C(=O)c1ccncc1 | -1.2% | -3.55% | -8.4% | -14.3% | -1.95% | -10.1%
COC(=O)C1CCc2c(OC)ccc(OC)c2C1=O (stereo not drawn) | -2.75% | -4.7% | -3.65% | 20.5% | -2.45% | -7.95%
CC1=C(C(=O)O)CCCO1 | -7.6% | 7.75% | 10.2% | -3% | -3.75% | 25.7%
COC1(c2ccccc2)OC(=O)C(C)(C)c2ccccc21 (stereo not drawn) | -5.1% | 7.65% | 14.2% | 22.1% | 13.9% | 3.55%
CCC(=O)CCc1ccc2ccccc2c1 | 22.2% | 15.7% | 10.9% | -16.9% | 23.5% | 24.2%
CC(C)c1ccc(O)c(C(C)(C)C)c1 | -25.5% | -29.8% | -14.3% | -13.9% | -32.5% | -14.6%
C[N+](C)(CCO)CCO | 3.15% | -8% | -8.5% | 14.8% | 0.85% | 13.1%
C=C1C(=O)O[C@H]2[C@H]1CC(=O)/C(C)=C\CC[C@@]1(C)O[C@@H]21 | 29.2% | 59.4% | 63.4% | 35.5% | 64.8% | 43.1%
COC1CC(N=[N+]=[N-])C(OC(=O)c2ccccc2)C(CBr)O1 (stereo not drawn) | 22.4% | 18.1% | 22.6% | -4.4% | 7.4% | 19.6%
S=C(N1CCN(c2cccc(Cl)c2)CC1)N1CCN(c2cccc(Cl)c2)CC1 | -7.4% | 13.7% | 23% | 9.6% | 2.1% | 12.7%
Cc1cc2c(c(C(C)(C)C)c1)OC(=O)/C2=C1/C(=O)Oc2c1cc(C)cc2C(C)(C)C | 8.3% | -8% | -9.25% | 0.85% | 2.3% | -12.8%
Cc1ccc(C(=O)Cc2ccccc2)cc1 | 8.05% | 6.15% | 4.85% | 1.25% | -1.85% | 1.05%
O=C(O)/C=C\C(=O)Nc1ccccc1 | 10.2% | 15.8% | -16.1% | -53.5% | -3.25% | 11.5%
c1csc(NC(Nc2nccs2)C23CC4CC(CC(C4)C2)C3)n1 | 28.1% | 12.7% | -1.4% | 20.6% | 1.1% | 7.45%
Cc1oc2nc(N(C)C)nc(Cl)c2c1C | 7.15% | 5.8% | 8.25% | 12.5% | 22.1% | -15%
COC(=O)c1cc(O)c(C(=O)OC)s1 | 3.05% | -9.75% | -0.55% | -27.9% | 14.8% | 11.2%
O=C(NC/C(Cl)=C/Cl)Nc1cccc2c1CCCC2 | -5.5% | -13.2% | 19.8% | -10.8% | 22% | 3.6%

SMILES | growth inhibition [1] | growth inhibition [2] | growth inhibition [3] | growth inhibition [4] | growth inhibition [5] | growth inhibition [6]
COC(=O)[C@]1(C)CCC[C@]2(C)C3=C[C@@H](O)[C@@]4(C(C)C)O[C@H]4[C@]3(O)CC[C@@H]12 | -17.9% | -29.3% | -9.15% | -2.7% | -8.25% | -26.6%
CCOC(=O)CC[Si](CC)(CC)CC | 0.25% | -13.8% | 1.7% | -28.5% | -15.3% | -1.45%
O=C1CN(CCN2CCCCC2)CC(=O)N2Cc3ccccc3CN12 | -10.1% | 2.85% | 12.1% | -1.55% | 7.8% | 14.2%
N#CC1=C(O)NC(O)=C(C#N)C12C(=O)Nc1ccccc12 | 4.1% | 2.85% | 2.05% | 3.15% | 13.2% | 10.3%
Cc1ccc(NC(=O)c2ccc(Cl)cc2)cc1Cl | 18.9% | 1.35% | 2.95% | -9.65% | 13.8% | -2.3%
c1ccc2c(c1)C(=NOc1nc3ccccc3c3ccccc13)c1ccccc1-2 | -4.85% | 10.6% | 8.75% | 3.65% | 7.95% | 12%
C=CCOC(=O)C(CC=C)C(C)=O (stereo not drawn) | 3.3% | -21.9% | -17.1% | -5.05% | -19.8% | -11.4%
Cn1nc(-c2ccccc2)c(C(=O)/C=C/c2ccccc2)c(N2CCCC2)c1=O | -22.1% | -11.2% | 3.2% | -4.15% | -21.1% | -19.2%
CC(c1ccccc1)C1OCC(CCCCO)O1 (stereo not drawn) | -7.9% | -20.2% | -10.7% | 0.55% | -15.1% | -20.1%
CCc1cccc(CC)c1N1C(=O)C2C(C1=O)C1(Cl)C(Cl)=C(Cl)C2(Cl)C1(Cl)Cl (stereo not drawn) | 37.4% | 50.6% | 65.4% | 74.2% (active) | 61% | 87.6% (active)
C(=N/OC(c1ccccc1)(c1ccccc1)c1ccccc1)/c1ccccc1 | 13.7% | 24.2% | 6.2% | 7.8% | 15.8% | 6.45%
CC(C)C1=CC(=O)C(C)(C2=NC(C)(C)CO2)c2ccccc21 (stereo not drawn) | -0.1% | -9.35% | 4.4% | 22.7% | -10.5% | 5.3%
Cc1cccc(NC(=O)Nc2cccc(C)c2)c1 | -3.75% | -2.95% | -2% | -25.9% | -22.1% | -18.2%
CC(O)(C(=O)O)c1ccccc1O (stereo not drawn) | -1.1% | 1.7% | 2.05% | 3.3% | 6.1% | 6.75%
COC(C)CCOC(=O)c1ccccc1 (stereo not drawn) | -33% | -17.6% | -14.2% | -29.7% | -29.9% | -31.2%
CCCCCC(O)C(C)C (stereo not drawn) | 1.5% | -2.55% | -8.65% | -36.8% | 15.7% | 6.8%
CC(C)(C)c1ccc(/C=N/NC(=O)c2cccnc2)cc1 | 0.55% | 8.45% | 4.15% | 14.3% | 11.3% | 9.45%
C/C(N=NS(=O)(=O)c1c(C)cc(C)cc1C)=C1\C=CC=CN1O | -26.4% | -10.2% | -8.25% | -6.95% | 4.15% | -18.8%
O=C1CC2CC1C1CCCC21 (stereo not drawn) | -32.5% | -18.5% | -56% | -10.2% | -31.4% | -40.7%

Source: PubChem BioAssay (NCI)
